Each structure is given as a SMILES string. The campaign covered roughly 290,000 compounds. About 800 (0.28%) were called active.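 The calls were made as follows: active = fall in fluorescence gain of 50% or more versus controls, with final raw signal at or below 3038400; inconclusive = same 50% fall but final raw signal above 3038400; inactive = fall in fluorescence gain under 50%.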 Shown is part of a subset that was picked to be rich in actives.

In the assay the target is CAAX prenyl protease 2 (Saccharomyces cerevisiae (strain ATCC 204508 / S288c)) (UniProt Q03530). Briefly: yeast Rce1p protease inhibitors, primary screen, biochemical, fluorescence, cell-free homogeneous (AID 2563). The settings on record: yeast membranes, quenched prenylated peptide cleavage fluorescence.
CAAX prenyl protease 2 (Saccharomyces cerevisiae (strain ATCC 204508 / S288c)), sequence (Q03530 whole entry, looked up): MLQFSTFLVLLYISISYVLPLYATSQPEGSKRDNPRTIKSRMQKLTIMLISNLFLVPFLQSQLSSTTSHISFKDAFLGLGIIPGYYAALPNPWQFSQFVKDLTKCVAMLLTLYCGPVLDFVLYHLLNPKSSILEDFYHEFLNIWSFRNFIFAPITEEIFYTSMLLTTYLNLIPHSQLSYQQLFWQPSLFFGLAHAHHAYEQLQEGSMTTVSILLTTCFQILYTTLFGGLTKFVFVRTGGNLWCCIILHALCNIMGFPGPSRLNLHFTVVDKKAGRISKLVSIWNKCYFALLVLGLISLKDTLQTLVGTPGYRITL
For `COc1ccc(NC(=O)CSc2nnc(Cc3ccccc3)c(=O)n2N)cc1`, the compound was classed as inactive.

With `Cc1cc(C)c(S(=O)(=O)NCC(c2ccc3c(c2)OCO3)N2CCOCC2)c(C)c1` (stereo not given), the compound was called inactive.

Take `COc1ccccc1N(C)S(=O)(=O)c1ccc(Cl)c(C(=O)Nc2ccncc2)c1`: the compound was called inactive.

For the compound `COCCNc1nc(N)c([N+](=O)[O-])c(N2CCCCCC2)n1`, the compound was called active.

As to `COCCNc1nc(N)c([N+](=O)[O-])c(NCCO)n1`, the result was inactive.

`Nc1nc(NCC(=O)O)nc(N2CCCCCC2)c1[N+](=O)[O-]`: the result was inactive.

Consider `O=C(NCC1(N2CCCCC2)CCCCC1)c1ccc(NS(=O)(=O)c2ccc(F)cc2)cc1`, for which the compound was called inactive.

For `COc1ccc2oc(C(=O)N(CC(C)C)C3CCS(=O)(=O)C3)c(C)c2c1` (stereo not given), the result was inactive.

As to `COc1ccc(S(=O)(=O)N2CCCCCC2)cc1C(=O)N(C)Cc1cccc(OC)c1OC`, the compound was called inactive.

On to `Cc1noc(C)c1CSCC(=O)Nc1ccc(Br)cc1Cl`, for which the compound was classed as inactive.

In the case of `COC(C[C@@H]1O[C@@H]1C(=O)[C@@H](C)OCc1ccccc1)OC`, the compound was classed as active.

Consider `COC(C/C=C/C(=O)[C@@H](C)OCc1ccccc1)OC`, for which the compound was classed as inactive.

`COC(C[C@@H]1O[C@@H]1C(=O)[C@H](C)OCc1ccccc1)OC`: the outcome was inactive.

`COc1ccc(/C=N/NC(=O)c2cc(-c3cccc(C)c3)nc3ccccc23)cc1O`: the compound was classed as inactive.

As for `CCOC(=O)C1CCN(C(=O)COC(=O)C2CCN(S(=O)(=O)c3ccc4c(c3)OCCO4)CC2)CC1`, the result was inactive.

Take `O=C(c1cc(-c2ccc(Cl)s2)nc2ccccc12)N1CCOCC1`: the call was inactive.

With `Cc1cc(C)c2nc(-c3ccco3)cc(C(=O)O)c2c1`, the compound was called active.

`O=C(Nc1cccc(F)c1)c1cc(-c2ccco2)nc2ccccc12`: the compound was called inactive.

Take `CN(C(=O)COC(=O)c1cc(-c2ccco2)nc2ccccc12)C1CCS(=O)(=O)C1` (stereo not given): the result was inactive.

Consider `CC(C)C(=O)NC(=S)Nc1ccccc1F`, for which the compound was called inactive.

With `CCCCC(=O)NNC(=S)NC(=O)C(c1ccccc1)c1ccccc1`, the compound was classed as inactive.

In the case of `CC(C)C(=O)Nc1cccc(NC(=S)NC(=O)C(c2ccccc2)c2ccccc2)c1`, the compound was classed as active.

For the compound `CS(=O)(=O)c1ccc(C(=O)OCC(=O)NNC(=O)COc2ccc(Cl)cc2)cc1`, the call was inactive.

Consider `CCC(=O)c1ccc(OCC(=O)OCC(=O)NC2CCCCCC2)cc1`, for which the outcome was inactive.

On to `Cc1nc2ccccn2c(=O)c1NC(=O)c1cccs1`, for which the call was inactive.

Consider `COc1ccccc1C(=O)Nc1ccccc1C(=O)Nc1ccccc1`, for which the compound was classed as inactive.

In the case of `COc1ccccc1C(=O)NNC(=O)c1ccc(NC(=O)c2ccccc2)cc1`, the call was active.

On to `COc1ccccc1C(=O)Nc1ccc(Nc2ccccc2)cc1`, for which the compound was classed as inactive.

Take `Cc1nc2ccccc2c(=O)n1-c1ccc(F)c(NC(=O)c2cccs2)c1`: the call was inactive.

Consider `Cc1cc(C)c(S(=O)(=O)N2CCCC2CNC(=O)c2ccc3c(c2)OCO3)c(C)c1` (stereo not given), for which the call was inactive.

As for `COC(=O)N/N=C/c1c[n+]([O-])c2ccccc2[n+]1[O-]`, the compound was called inactive.

Consider `NS(=O)(=O)c1cc(C(=O)OCC(=O)NNC(=O)c2ccccc2)ccc1Cl`, for which the compound was called inactive.

In the case of `CCN(CC(=O)Nc1ccccc1C(F)(F)F)C(=O)CSCc1c(C)noc1C`, the outcome was inactive.

As to `COc1ccc2nc(N3CCN(C(=O)c4ccc([N+](=O)[O-])o4)CC3)sc2c1`, the call was inactive.

For `CC(=O)c1ccc(S(=O)(=O)Nc2ccc(-c3ccc4nncn4n3)cc2)cc1`, the compound was classed as inactive.

`COC(=O)C1CCN(C(=O)NC2CC(=O)N(c3ccc4c(c3)OCCO4)C2)CC1` (stereo not given): the result was inactive.

Consider `Cc1cc(Br)ccc1NC(=O)c1cnc(N2CCN(c3ccccn3)CC2)c2ccccc12`, for which the outcome was active.

Turning to `O=C(CN1CCN(c2ccccn2)CC1)Nc1ccc(Br)cc1`, the compound was called inactive.

For the compound `Cc1cc(Br)ccc1NC(=O)c1sc2ncn(CC(=O)N3CCN(c4ccccn4)CC3)c(=O)c2c1C`, the result was inactive.

As to `O=C(Nc1ccc(N2CCCCC2)cc1)c1cc(S(=O)(=O)N2CCOCC2)ccc1F`, the outcome was inactive.

For the compound `CN1c2ccc(C=O)c3c(C=O)ccc(c23)N(C)C1(C)C`, the outcome was active.

Regarding `CCOc1ccc(S(=O)(=O)NCCC(=O)NCC(C)(C)N2CCOCC2)cc1`, the outcome was inactive.

Consider `CC(=O)Nc1ccc(NC(=O)CSc2nnnn2C2CCCCC2)cc1`, for which the call was inactive.

Consider `COc1ccc(Cl)cc1NS(=O)(=O)c1cccc(C(=O)NC2CCC(O)CC2)c1` (stereo not given), for which the result was inactive.

Consider `Cc1ccc(NC(=O)C2CC(=O)N(c3ccc4c(c3)OCCO4)C2)cc1S(=O)(=O)N1CCCCCC1` (stereo not given), for which the compound was classed as inactive.

`O=C(CCNC(=O)c1ccc(Br)cc1)NCCCc1ccccc1`: the result was inactive.

As to `CN(CC(=O)NNC(=O)CNC(=O)c1ccccc1Cl)S(=O)(=O)c1ccc(Cl)cc1`, the compound was called inactive.

For `COCc1c(C(=O)N/N=C\c2cccnc2)nnn1-c1nonc1N`, the compound was called inactive.

In the case of `Cc1ccc(SCc2c(C(=O)N/N=C/C3CC=CCC3)nnn2-c2nonc2N)cc1` (stereo not given), the call was inactive.

Regarding `COCc1c(C(=O)N/N=C/C2CC=CCC2)nnn1-c1nonc1N` (stereo not given), the compound was called active.

On to `CCCn1c(C2CCCN2c2nc(-c3ccc(C)cc3)cs2)nc2cc(Cl)c(N3CCCCC3)cc21` (stereo not given), for which the call was inactive.

As to `Cc1ccc(-c2csc(NCCc3nc4cc(Cl)c(Cl)cc4n3CCOCCO)n2)cc1`, the outcome was inactive.

For the compound `Cc1ccc(-c2csc(N3CCN(c4cc5c(cc4Cl)nc(-c4ccncc4)n5CCOCCO)CC3)n2)cc1`, the compound was classed as active.

Regarding `COc1ccc(Cl)cc1NC(=O)CN(C)C(=O)c1cc(-c2cccs2)nn1-c1ccccc1`, the compound was called inactive.

On to `COc1cc2ccccc2cc1C(=O)Nc1ccncc1`, for which the compound was called inactive.

With `CCc1nnc(NS(=O)(=O)c2ccc(NC(=O)c3cccc(OC(F)(F)C(F)F)c3)cc2)s1`, the result was inactive.

Regarding `CC1(C)O[C@H]2CC(=O)OCC23[C@H]2CC[C@@]4(C)[C@H](c5ccoc5)OC(=O)[C@H]5O[C@]54[C@]2(C)C(=O)C[C@@H]13` (stereo not given in full), the call was inactive.

Turning to `CCCNC(=O)c1ccc(N2CCC3(CC2)CC(c2cccc(Br)c2)=NO3)c(NC(=O)c2ccco2)c1`, the compound was classed as inactive.

For `Cc1cccc(N=C2SC(C)CN2C(=O)CN2C(=O)NC3(CCCC3)C2=O)c1` (stereo not given), the call was inactive.

With `O=C(NCC(O)c1ccc([N+](=O)[O-])cc1)C1CCCCC1` (stereo not given), the call was inactive.

On to `O=C(CC(c1ccccc1)c1ccccc1)NCC(O)c1ccc([N+](=O)[O-])cc1` (stereo not given), for which the compound was called active.

In the case of `CC(=O)NCC(O)c1ccc([N+](=O)[O-])cc1` (stereo not given), the compound was called inactive.

With `Cc1ccc(OCC(=O)Oc2ccccc2[N+](=O)[O-])cc1`, the compound was called inactive.

Regarding `Cc1cc(C)c(C)c(S(=O)(=O)N2CCN(C(=O)c3ccc4c(=O)n5c(nc4c3)CCC5)CC2)c1C`, the compound was called inactive.

Regarding `COc1ccc(CCNC(=S)N2CCN(S(=O)(=O)c3ccc(F)cc3)CC2)cc1`, the call was inactive.

On to `CC(=O)C12CC(C)=C(C)CC1CC1C3CCC4=CC(=O)CCC4(C)C3CCC12C` (stereo not given), for which the compound was classed as inactive.

For `CSc1nsc(NC(=O)Nc2ccccc2)n1`, the outcome was inactive.

Consider `CCN(Cc1ccccc1)C(=O)Cc1ccc(OC)c(S(=O)(=O)N2CCOCC2)c1`, for which the compound was classed as inactive.

For the compound `O=C(COc1coc(CN2CCN(c3ccccc3)CC2)cc1=O)Nc1ccccc1F`, the outcome was inactive.

`COCCCN(C(=O)CSCc1ccc(C)cc1)c1c(N)n(Cc2ccccc2)c(=O)[nH]c1=O`: the result was inactive.

As to `COc1ccc(N2CCN(S(=O)(=O)c3cc4c5c(c3)C(C)C(=O)N5CCC4)CC2)cc1` (stereo not given), the result was inactive.

As to `O=C(Nc1ncccc1O)c1ccc(S(=O)(=O)N2CCCCCC2)cc1`, the compound was called inactive.

Turning to `COc1cc(C2C(C(=O)c3cccs3)=C(O)C(=O)N2CCN2CCOCC2)ccc1OCCC(C)C` (stereo not given), the compound was classed as inactive.

For the compound `Cc1ccc2nc(SCC(=O)N3CC(C)OC(C)C3)nc(=O)n2c1` (stereo not given), the compound was called inactive.

Regarding `Cc1cccc(C)c1NC(=O)CNC(=O)c1c(C)nn(-c2ccccc2)c1C`, the call was inactive.

For the compound `CCc1noc(C)c1C(=O)N1CCCSC1=Nc1ccccc1OC`, the compound was called inactive.

Consider `CCCCn1c(N)c(N(CC(C)C)C(=O)C2CSC3(C)CCC(=O)N23)c(=O)[nH]c1=O` (stereo not given), for which the outcome was inactive.

On to `COc1ccc(CNC(=O)COC(=O)CCS(=O)(=O)c2ccc(C)cc2)cc1OC`, for which the outcome was inactive.

As to `Cc1c(NC(=O)C(C)Oc2cccc(Cl)c2)c(=O)n(-c2ccccc2)n1C` (stereo not given), the compound was called inactive.

On to `O=C(NC1CCCCC1)c1ccc(-c2ccc(Cl)cc2)o1`, for which the outcome was inactive.

With `CCOc1ccc(C(C)=O)cc1COC(=O)CNC(=O)c1cccs1`, the call was inactive.

For the compound `O=C(COc1coc(CN2CCN(c3ccccc3F)CC2)cc1=O)N1CCc2ccccc21`, the call was inactive.

Take `O=c1[nH]c(/C=C/c2cccc(Br)c2)nc2ccccc12`: the outcome was inactive.

With `COc1ccc(NC(=O)CN(C)C(=O)c2ccc(COc3ccccc3)o2)cc1`, the result was inactive.

With `Cc1ccc(S(=O)(=O)N2CCOCC2)cc1C(=O)Nc1ccccc1N1CCCC1`, the compound was called inactive.

With `COc1ccc([C@@H]2[C@@H]3C(=O)N(C(C)(C)C)C(=O)[C@@H]3[C@]3(Cc4ccccc4)C(=O)N(c4cccc(Br)c4)C(=O)N23)cc1`, the result was inactive.

For the compound `Cc1noc(C)c1C(=O)NCCc1ccc(S(N)(=O)=O)cc1`, the compound was classed as inactive.

In the case of `CCOC(=O)c1c(C)c(C(=O)NCCc2ccc(S(N)(=O)=O)cc2)c(C)n1CC`, the call was inactive.

Regarding `CCCNC(=O)c1c(N)n(-c2ccc(S(N)(=O)=O)cc2)c2nc3ccccc3nc12`, the result was active.

Take `CN(C)C(CNC(=O)c1cccc(S(=O)(=O)Nc2ccc(Br)cc2)c1)c1ccco1` (stereo not given): the compound was classed as inactive.

On to `COc1ccc(N2CC(C(=O)NCCN3C(=O)S/C(=C\c4cccnc4)C3=O)CC2=O)c(OC)c1` (stereo not given), for which the compound was called inactive.

As to `CC1(C)C/C(=N/Nc2ccc([N+](=O)[O-])cc2[N+](=O)[O-])C(C)(C)O1`, the compound was called inactive.

As for `COc1ccc(C(CNC(=O)c2ccc(NS(=O)(=O)c3ccc(F)c(C)c3)cc2)N(C)C)cc1` (stereo not given), the compound was called inactive.

`CCOC(=O)c1cnc2nc(SCc3ccccc3Cl)[nH]n2c1=O`: the result was inactive.

For the compound `CCOC(=O)c1cc(C(C)C)sc1NC(=O)COC(=O)c1nccnc1N`, the result was inactive.

Regarding `Cc1nc2ccccc2c(=O)n1-c1ccc(NS(=O)(=O)c2ccc(F)cc2F)cc1`, the outcome was inactive.

For the compound `O=C(CNC(=O)c1ccccc1Br)NCCSc1ccc(Br)cc1`, the outcome was inactive.

On to `COc1ccc(-c2oc3ncnc(NCCCO)c3c2-c2ccc(OC)cc2)cc1`, for which the compound was called inactive.

Regarding `COc1ccc(-c2oc3ncn(Cc4ccco4)c(=N)c3c2-c2ccc(OC)cc2)cc1`, the call was active.

For the compound `N=c1c2c(-c3ccccc3)c(-c3ccccc3)oc2ncn1Cc1ccco1`, the compound was classed as inactive.
